Screening results deposited in PubChem by Broad Institute.
Vif inh: inhibitors of HIV Vif; HEK293T cells, Vif self-association by quenched fluorescence, imaging, 24 h; inhibition, % at 7.49 µM; actives 0.35% (n = 340,000); AID 602346; in the data active = inhibition above about 50%, passing the limit was not always enough
esBAF inh: blocks esBAF chromatin remodeling in mouse ES cells; Bmi1-luciferase knock-in reporter, 24 h; 100% = twice the neutral-well signal; reporter increase, % at 12.5 µM; actives 2% (n = 350,000); AID 602393; in the data active = activation above about 40%;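 also: 0% = median of the plate's neutral control wells and 100% = double that signal; a rise in the Bmi1 reporter signal indicates esBAF inhibition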
HSF-1 act: increases HSF-1 driven luciferase reporter signal; NIH3T3-HGL HSF-1 luciferase reporter, MG132, 8 h; 100% = twice DMSO control signal; activation, % at 9 µM; actives 1.7% (n = 300,000); AID 504408;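 active = mean replicate activation of at least 50% with a set share of replicates each reaching 50%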;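 also: 0% = median of the neutral control wells and 100% = twice that signal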
HSF1 inh: HSF1 inhibition; NIH3T3-HGL HSE-luciferase, MG132-induced, luminescence 8 h; active compounds read low; activity change, negative = inhibition, % at 7.5 µM (by protocol); actives 0.77% (n = 300,000); AID 2098;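 active = more than half of replicate wells show activity change below -50%, luminescence cut by over half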;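 also: luciferase reports HSF-1 transcriptional activity via heat shock element; 0% = median of DMSO wells and -100% = zero luminescence signal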
The depositor's hits bear a star; ? = inconclusive; / = no result shown. A selection: hits, their analogues and other compounds. The true share with any hit is near 3.4%.

SMILES	Vif inh	esBAF inh	HSF-1 act	HSF1 inh
COc1ccc(NC(=O)Cc2csc(NC(=O)Nc3ccccc3OC)n2)cc1	-5	-3	/	/
COc1ccc(/C=C/C(=O)c2ccc(O)cc2)cc1COc1ccc(F)cc1	7	2	83*	59
C[C@@H]1CCCCO[C@H](CN(C)C(=O)Nc2ccccc2)[C@@H](C)CN([C@@H](C)CO)C(=O)c2cc(NS(=O)(=O)c3cccs3)ccc2O1	/	-2	/	/
O=S1(=O)N[C@H](c2ccccc2)C[C@H](c2ccc(C(F)(F)F)cc2)O1	1	-3	-67	-56*
COc1ccc(NC(=O)O/N=C/c2ccc(N(C)C)cc2)cc1	23	17	1	3
Cc1cc(/C=C2\SC(=S)N(Cc3ccco3)C2=O)c(C)n1-c1ccccc1	-2	/	-72	-66*
CCOC(=O)n1c(SCC(N)=O)nc2ccccc21	-9	/	-73	-65*
COc1cc(NC(=O)c2ccc3c(c2)OCO3)ccc1NC(=O)C(C)C	3	52*	-3	-4
COc1ccc(S(=O)(=O)Nc2ccc3c(c2)C(=O)N([C@@H](C)CO)C[C@H](C)[C@H](CN(C)Cc2ccc(C(=O)O)cc2)OCCCC[C@H](C)O3)cc1	/	-4	/	/
COc1ccc(CC(=O)Nc2ccc3c(c2)OC2(CCCC2)O3)c(OC)c1	2	0	/	/
O=C(Cc1nc2ccccc2[nH]1)c1ccc(Cl)cc1	12	33	43	4
Cc1ccc(Sc2ccc(NC(=O)CCl)cc2)c(C)c1	/	/	76*	41
O=C(c1cn(CC(=O)N2CCCCC2)c2ccccc12)C1CC1	8	5	62*	38
COc1ccccc1-c1ccc2n(c1=O)C[C@@H]1[C@@H](CO)[C@H](C(=O)N(C)C)[C@H]2N1C(=O)c1cccnc1	/	3	/	/
Cc1ccc2c(c1)c(C1=c3ccccc3=NC1=O)c(O)n2C	-1	-1	195*	125
CCOC(=O)C1(Cc2cccc(Cl)c2)CCCN(C(=O)CCOC)C1 (centres undefined)	7	8	21	6
COc1cccc(/C(C)=N/NC(=O)c2ccc(N(C)C)cc2)c1	24	53*	0	-3
O=C(COc1ccccc1Cl)Nc1ccc(Cl)cn1	1	30	106*	59
C[C@H]1CN([C@@H](C)CO)S(=O)(=O)c2ccc(C3=CCCC3)cc2O[C@H]1CN(C)C(=O)c1ccccc1	/	5	/	/
S=C(NCc1ccco1)N1CCN(c2ccccc2Cl)CC1	0	?	70*	46
CS(=O)(=O)Nc1ccc2c(c1)[C@@H]1C[C@H](CC(=O)N3CCCCC3)O[C@@H](CO)[C@@H]1O2	/	3	/	/
Cc1ccc(C(=O)Cn2nnc(-c3ccccc3-n3cnnn3)n2)cc1	5	11	73*	53
O=C(COC(=O)CCc1nc2ccccc2c(=O)[nH]1)Nc1c(Cl)cccc1C(F)(F)F	-6	/	-77	-70*
Nc1nc(SCc2ccc(Cl)cc2)ns1	/	32	22	7
Cc1ccccc1OCc1nc(-c2ccc(NC(=O)c3ccco3)cc2)no1	-16	27	/	/
SMILES	Vif inh	esBAF inh	HSF-1 act	HSF1 inh
CC1CCN(C(=O)c2ccc3c(Cl)c4c(nc3c2)CCCC4)CC1	-3	/	302*	194
Cc1cc(C)cc(NC(=O)N2CCc3ccccc3C2)c1	-6	45*	7	8
CO[C@@H]1CN(C)C(=O)c2cc(NS(C)(=O)=O)ccc2OC[C@@H](C)N(S(C)(=O)=O)C[C@@H]1C	/	-1	/	/
O=C(Nc1cc2c(cc1Cl)OCCCO2)c1ccco1	3	/	18	17
CC1(C)CC(=O)c2sc(NC(=O)c3cccs3)nc2C1	/	/	34	17
C[C@H]1CCCCO[C@H](CN(C)C(=O)C2CCCCC2)[C@@H](C)CN([C@@H](C)CO)C(=O)c2cc(NC(=O)Nc3ccc(C(F)(F)F)cc3)ccc2O1	/	-2	/	/
COCCN(CC(=O)Nc1cccc(C)c1C)C(=O)c1ccc2ccccc2n1	-3	47*	/	/
C=CCNC(=O)CSc1nnc(C(CC)N(C)C)n1C1CCCCC1 (centres undefined)	-12	-3	67*	25
Cc1noc(C)c1S(=O)(=O)Nc1ccc2c(c1)CC(=O)N([C@@H](C)CO)C[C@H](C)[C@@H](CN(C)C(=O)Nc1cccc3ccccc13)O2	/	0	/	/
C[C@@H]1CN([C@@H](C)CO)C(=O)c2cc(-c3cccc(F)c3)cnc2O[C@@H]1CN(C)Cc1cccnc1	/	1	/	/
C(=NOCc1ccccc1)c1ccncc1	1	38	/	/
